# Test results taken from PubChem BioAssay (NCI).
# The panel holds about 83,000 compounds, 20% with a hit somewhere; the sample as a whole holds those more often.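 Testing used 96-well plates and a 48-hour single-concentration exposure. Example: -40 means 40% of the starting cells died.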 Unmarked numbers belong to inactive results. Active and inactive are the calls of the source. The calls were made as follows: active = growth percent below 10; inactive = the rest.
# System: SF-539 CNS
# Test: NCI-60 one-dose screen, 48 h (100 = growth as untreated, 0 = no growth, -100 = all killed)
# Conditions: 10 µM unless noted
row,SMILES,growth
1,O=C1/C(=C/c2ccc(O)cc2)COc2ccc(-c3ccccc3)cc21,90.7%
2,CC(=O)N1N=C(c2cccc(Nc3ccncc3)c2)CC1c1ccc2c(c1)OCO2 (stereo unspecified),77.9%
3,Clc1nc(Cl)c2ncn(CCOCCn3cnc4c(Cl)nc(Cl)nc43)c2n1,-89.9% (active)
4,COc1ccc(/C=C2\COc3ccc(-c4ccccc4)cc3C2=O)cc1O,-0.576% (active)
5,Cc1c2c(cc[n+]1Cc1ccccc1)c1ccc(OCC3CCCCC3)cc1n2CC1CCCCC1,-85.2% (active)
6,CC[N+](CC)(CCCC(C)[N+]1(Cc2ccccc2)C(C)=CC=C1C)Cc1ccccc1 (stereo unspecified),97.6%
7,CN1C(=O)N(C)[C@H]2NC(NN)=N[C@H]21,102%
8,O=C(Nc1cccc(Cl)c1)Oc1c(Br)c(Br)c(Br)c(Br)c1Br,98.1%
9,NC(=O)c1ncn(C2OC(CO)C(O)C2O)n1 (stereo unspecified),97.6%
10,COc1cc(/C=C/C(=O)c2c(C)oc3nc[nH]c(=O)c23)ccc1O,97.5%
11,COc1cc(NCCCN(CC(C)C)CC(C)C)c2ncccc2c1,102%
12,O=[N+]([O-])c1cccc(-c2nc(-c3ccc(Cl)cc3Cl)cn2-c2ccccc2)c1,23.6%
13,O=C(N/N=C/c1ccc(F)cc1)c1ccccc1Nc1cccc(C(F)(F)F)c1,109%
14,COc1ccc(Cn2nc(-c3cc(OC)c(OC)c(OC)c3)c3c2CCc2cnoc2-3)cc1OC,37.7%
15,Fc1ccc(C2CC(c3cccc(Nc4ccncc4)c3)=NN2c2ccccc2)cc1 (stereo unspecified),69.7%
16,CCn1cc(C2NC(=O)c3ccccc3N2)c2cccc(C)c21 (stereo unspecified),-49.7% (active)
17,Cc1nc2sc(C(=O)Nc3ccccc3)c(N)c2cc1C(=O)c1ccc(C(F)(F)F)cc1,93.5%
18,CC(=O)c1c(C)[nH]c(-c2nc3ccc(N4CCN(C)CC4)cc3[nH]2)c1-c1ccccc1,24.9%
19,CCC1(CC)NC(=O)c2c(c3ccc(Cl)c(Cl)c3n2C)C1C#N (stereo unspecified),95.4%

row,SMILES,growth
1,O=C(Nc1ccc(F)cc1)c1c(NC(=O)C(F)(F)F)sc2c1CCCCC2,-0.67% (active)
2,O=C(NCCN1CCOCC1)OCc1nc2nc(Cl)nc(N3CCOCC3)c2[nH]1,-15.8% (active)
3,CC(C)[N+](C)(CCOC(COc1ccccc1)COc1ccccc1)C(C)C,100%
4,COc1ccc(C(=O)c2cc3c(N)c(C(=O)Nc4cccc(Cl)c4C)sc3nc2C)cc1,-10.2% (active)
5,COc1ccccc1/C=C1\Oc2cc(OCCCN3CCCC3)ccc2C1=O,76.4%
6,CCc1nc(C)cn1C(=O)OCc1nc2nc(Cl)nc(N3CCOCC3)c2[nH]1,-74.8% (active)
7,CN1CCN(c2cc(F)c(NC3=C(Cl)C(=O)c4ncccc4C3=O)c(F)c2)CC1,-25.1% (active)
8,COc1ccc(Cl)cc1NC(=O)c1c(NC(=O)C(F)(F)C(F)(F)F)sc2c1CCCCC2,4.26% (active)
9,COc1ccccc1/C=C1\COc2ccc(-c3ccccc3)cc2C1=O,30.5%
10,O=C(O)CCCCCCCCCCCCCCC(=O)O,105%
11,NC(=O)C1(N2CCCCC2)CCN(CCCC(=O)c2ccc(F)cc2)CC1,-3.17% (active)
12,CCN1C(=O)/C(=c2\sc3n(c2=O)NC2C(N=3)N(CC)C(=O)N2CC)c2ccccc21 (stereo unspecified),-18.6% (active)
13,CCCCCCCCCCCCCCCC(=O)OC[C@@]1(O)C[C@@]23CC[C@@H]4C(C)(C)[C@H](O)CC[C@@]4(C)[C@@H]2CC[C@H]1C3,97.8%
14,CCOC(=O)c1ccc(Nc2ccnc(SCC(=O)c3ccc(C#N)cc3)n2)cc1,83%
15,O=S(=O)(c1cccc(NC2=Nc3cccc4cccc2c34)c1)N1CCCC1,74.9%
16,COc1ccccc1N1CCN(C(=O)c2ccc3nc(NC(=O)c4ccc(NCCc5ccccc5)c([N+](=O)[O-])c4)sc3c2)CC1,99.7%
17,CCN(CC)CCOC(COc1cc(C)cc(C)c1)COc1cc(C)cc(C)c1,61.9%
18,COc1ccc(Nn2c(SCC(=O)Nc3nc(-c4ccc(Cl)cc4)cs3)nc(C)c2C)cc1,79.1%
19,CC1=CC2(C)/C=C(C)/C=C\CC(O)/C=C3/C=CC(=C4C(=O)OC2(CC1C)C4=O)OC3 (stereo unspecified),-82.1% (active)

# System: UACC-257 melanoma
# Test: as above
# Conditions: 10 µM unless noted
row,SMILES,growth
1,O=C1/C(=C/c2ccc(O)cc2)COc2ccc(-c3ccccc3)cc21,92.7%
2,CC(=O)N1N=C(c2cccc(Nc3ccncc3)c2)CC1c1ccc2c(c1)OCO2 (stereo unspecified),100%
3,Clc1nc(Cl)c2ncn(CCOCCn3cnc4c(Cl)nc(Cl)nc43)c2n1,-89.7% (active)
4,COc1ccc(/C=C2\COc3ccc(-c4ccccc4)cc3C2=O)cc1O,48.3%
5,Cc1c2c(cc[n+]1Cc1ccccc1)c1ccc(OCC3CCCCC3)cc1n2CC1CCCCC1,-92.4% (active)
6,CC[N+](CC)(CCCC(C)[N+]1(Cc2ccccc2)C(C)=CC=C1C)Cc1ccccc1 (stereo unspecified),84.2%
7,CN1C(=O)N(C)[C@H]2NC(NN)=N[C@H]21,97.1%
8,O=C(Nc1cccc(Cl)c1)Oc1c(Br)c(Br)c(Br)c(Br)c1Br,69.4%
9,NC(=O)c1ncn(C2OC(CO)C(O)C2O)n1 (stereo unspecified),97.7%
10,COc1cc(/C=C/C(=O)c2c(C)oc3nc[nH]c(=O)c23)ccc1O,96.6%
11,COc1cc(NCCCN(CC(C)C)CC(C)C)c2ncccc2c1,90.9%
12,O=[N+]([O-])c1cccc(-c2nc(-c3ccc(Cl)cc3Cl)cn2-c2ccccc2)c1,-63.6% (active)
13,O=C(N/N=C/c1ccc(F)cc1)c1ccccc1Nc1cccc(C(F)(F)F)c1,105%
14,COc1ccc(Cn2nc(-c3cc(OC)c(OC)c(OC)c3)c3c2CCc2cnoc2-3)cc1OC,75.8%
15,Fc1ccc(C2CC(c3cccc(Nc4ccncc4)c3)=NN2c2ccccc2)cc1 (stereo unspecified),37.8%
16,CCn1cc(C2NC(=O)c3ccccc3N2)c2cccc(C)c21 (stereo unspecified),66.7%
17,Cc1nc2sc(C(=O)Nc3ccccc3)c(N)c2cc1C(=O)c1ccc(C(F)(F)F)cc1,101%
18,CC(=O)c1c(C)[nH]c(-c2nc3ccc(N4CCN(C)CC4)cc3[nH]2)c1-c1ccccc1,48.4%
19,CCC1(CC)NC(=O)c2c(c3ccc(Cl)c(Cl)c3n2C)C1C#N (stereo unspecified),100%

row,SMILES,growth
1,O=C(Nc1ccc(F)cc1)c1c(NC(=O)C(F)(F)F)sc2c1CCCCC2,-23.9% (active)
2,O=C(NCCN1CCOCC1)OCc1nc2nc(Cl)nc(N3CCOCC3)c2[nH]1,69.2%
3,CC(C)[N+](C)(CCOC(COc1ccccc1)COc1ccccc1)C(C)C,78.7%
4,COc1ccc(C(=O)c2cc3c(N)c(C(=O)Nc4cccc(Cl)c4C)sc3nc2C)cc1,57.6%
5,COc1ccccc1/C=C1\Oc2cc(OCCCN3CCCC3)ccc2C1=O,109%
6,CCc1nc(C)cn1C(=O)OCc1nc2nc(Cl)nc(N3CCOCC3)c2[nH]1,-80.8% (active)
7,CN1CCN(c2cc(F)c(NC3=C(Cl)C(=O)c4ncccc4C3=O)c(F)c2)CC1,-62.2% (active)
8,COc1ccc(Cl)cc1NC(=O)c1c(NC(=O)C(F)(F)C(F)(F)F)sc2c1CCCCC2,-16.5% (active)
9,COc1ccccc1/C=C1\COc2ccc(-c3ccccc3)cc2C1=O,56.9%
10,O=C(O)CCCCCCCCCCCCCCC(=O)O,95.6%
11,NC(=O)C1(N2CCCCC2)CCN(CCCC(=O)c2ccc(F)cc2)CC1,47.1%
12,CCN1C(=O)/C(=c2\sc3n(c2=O)NC2C(N=3)N(CC)C(=O)N2CC)c2ccccc21 (stereo unspecified),82.5%
13,CCCCCCCCCCCCCCCC(=O)OC[C@@]1(O)C[C@@]23CC[C@@H]4C(C)(C)[C@H](O)CC[C@@]4(C)[C@@H]2CC[C@H]1C3,110%
14,CCOC(=O)c1ccc(Nc2ccnc(SCC(=O)c3ccc(C#N)cc3)n2)cc1,77.7%
15,O=S(=O)(c1cccc(NC2=Nc3cccc4cccc2c34)c1)N1CCCC1,64.9%
16,COc1ccccc1N1CCN(C(=O)c2ccc3nc(NC(=O)c4ccc(NCCc5ccccc5)c([N+](=O)[O-])c4)sc3c2)CC1,72.7%
17,CCN(CC)CCOC(COc1cc(C)cc(C)c1)COc1cc(C)cc(C)c1,65.1%
18,COc1ccc(Nn2c(SCC(=O)Nc3nc(-c4ccc(Cl)cc4)cs3)nc(C)c2C)cc1,48.9%
19,CC1=CC2(C)/C=C(C)/C=C\CC(O)/C=C3/C=CC(=C4C(=O)OC2(CC1C)C4=O)OC3 (stereo unspecified),-57% (active)
